Screening results (PubChem BioAssay)
This is a sample that favours compounds with a hit; in the whole collection about 7.6% have one here.
BRCA1 expr act = activators of BRCA1 expression; MCF7-BRCA1-FFLuc reporter, luminescence, 48 h; response scale: scaled: vehicle 0%, 10 µM genistein 100%; AID 624202; 380,000 compounds, 1.1% hits; Potency, µM (highest dose often 46.1 µM), usual class: activators; further: nearly all actives have a fitted effect of over 80% in size
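Activators of BRCA1 expression were detected as increased firefly luciferase luminescence in engineered MCF7 cells after 48 h compound incubation. Signals were scaled to genistein 10 microM as full activation.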
p53 reactivator = restores transcriptional activity of mutant p53; H1299 p53-A138V BP100-luciferase reporter, luminescence, 24 h; 320,000 compounds, 0.063% hits; Potency, µM (series often up to 92.2 µM), most hits filed as activators; further: nearly all actives have a fitted effect of over 45% in size
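p53-null H1299 cells stably carrying temperature-sensitive p53-A138V and a BP100-luciferase reporter were pinned with compounds (4-point, 1:5 series) and held 24 hrs at 37 deg C. Luminescence was read 10 min after detection reagent.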
RORgamma inh = inhibitors of mouse ROR gamma transcriptional activity. P51450. Drosophila S2 Gal4-RORgamma UAS-luciferase reporter, 20 h. Potency, µM (titrated, usually from 53.6 µM), usual class: inhibitors. 310,000 compounds, 5.4% hits; further: nearly all actives have a fitted effect of over 60% in size
Target sequence (P51450 whole entry, looked up, the tested form may be a part): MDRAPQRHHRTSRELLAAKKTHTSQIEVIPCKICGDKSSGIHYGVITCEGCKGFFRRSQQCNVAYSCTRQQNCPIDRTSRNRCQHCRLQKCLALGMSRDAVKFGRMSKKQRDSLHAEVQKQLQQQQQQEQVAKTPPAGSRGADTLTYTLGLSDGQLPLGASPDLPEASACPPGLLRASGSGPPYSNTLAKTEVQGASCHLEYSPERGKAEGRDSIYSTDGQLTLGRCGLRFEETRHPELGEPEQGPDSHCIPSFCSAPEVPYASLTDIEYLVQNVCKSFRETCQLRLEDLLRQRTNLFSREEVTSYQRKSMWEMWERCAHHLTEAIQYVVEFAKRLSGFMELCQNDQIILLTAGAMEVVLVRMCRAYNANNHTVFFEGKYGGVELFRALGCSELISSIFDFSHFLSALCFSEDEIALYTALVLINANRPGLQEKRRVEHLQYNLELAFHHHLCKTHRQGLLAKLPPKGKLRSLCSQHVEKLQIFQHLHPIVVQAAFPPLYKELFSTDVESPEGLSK
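ROR gamma transcriptional activity was tracked as Gal4-UAS luciferase output in stably transfected Drosophila Schneider cells, with compound added 1 hr before 700 uM copper sulfate induction and a 20 hr ambient-temperature incubation.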
ELG1 repair inh = inhibitors of ELG1-dependent DNA repair in HEK293T cells. HEK293T ELG1-luciferase reporter, luminescence, 16 h; DNA damage induced by 5-fluorouridine. Potency, µM (highest dose often 46.1 µM), usual class: inhibitors. 330,000 compounds, 2.3% hits. AID 504467; further: nearly all actives have a fitted effect of over 55% in size
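HEK293T cells expressing luciferase-tagged ELG1 (2,000/well) received 5-Fluorouridine plus compound or DMSO for 16 hr at 37 °C. Luciferase was read by ONE-Glo luminescence after 30 min at room temperature.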
Gal4-VP16 FLuc = inhibits Gal4-VP16 luciferase reporter, ROR gamma counter-screen | 310,000 compounds, 3.5% hits | Drosophila S2 Gal4-VP16 UAS-luciferase, luminescence, 20 h | Potency, µM (titrated, usually from 53.6 µM), hits mostly inhibitors;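 further: Gal4-VP16 expression switched on by copper sulfate through the metallothionein promoter; nearly all actives have a fitted effect of over 50% in size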
Giardia killer = Giardia lamblia killing; activity change, % at 7.66 µM, hits read low; 340,000 compounds, 0.15% hits; Giardia lamblia trophozoite viability; in the data active means activity change below about -80%; inconclusive means between about -30% and that limit;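 further: parasites exposed to compound for two days anaerobically before the ATP read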
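Giardia trophozoites, 100 cells per well, were exposed to compounds for 48 hrs at 37 deg C under anaerobic conditions; viability was then read as ATP content by bioluminescence after 15-30 min at room temperature.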
A number is an active result; – = inactive; ? = inconclusive; · = not tested or not shown; [ ] = dose if it differs, or a comment. Unless noted, the call rests on the fitted dose curve; in most records, active means well fitted curve in the direction sought with a large enough effect; inconclusive means small, poorly fitted or top-dose-only effect, or another doubt; inactive means no such curve, though single readings can be large; an effect the other way counts as inactive or inconclusive.

SMILES | BRCA1 expr act | p53 reactivator | RORgamma inh | ELG1 repair inh | Gal4-VP16 FLuc | Giardia killer
COc1cc2nc(CN3CCN(S(=O)(=O)c4cc(C)ccc4C)CC3)[nH]c(=O)c2cc1OC | – | – | · | 15µM | · | –
COc1cc(C(=O)Nc2nnc(C(F)(F)F)s2)c([N+](=O)[O-])cc1OC | – | – | – | – | –[10 µM] | –
CC(Sc1nnc(C2CC2)n1C1CC1)C(=O)Nc1cccc(S(=O)(=O)N(C)C)c1 (centres undefined) | – | – | · | – | · | –
CCOc1ccc(NC(=S)NCCCN2CCOCC2)cc1 | – | – | – | – | – | –
COCCn1nnnc1C(c1cc2cc(C)ccc2[nH]c1=O)N1CCN(C2CCCCC2)CC1 (centres undefined) | – | – | – | – | – | –
CCOc1ccc(N2C(=O)CC(Sc3nnnn3-c3ccccc3)C2=O)cc1 (centres undefined) | – | – | 3.98µM | – | ? | –
Cn1cnnc1Sc1ccc(C(=O)NCCC(c2ccccc2)c2ccccc2)cc1[N+](=O)[O-] | – | – | ? | ? | – | –
O=C(NCCc1c[nH]c2ccccc12)c1ccc(F)cc1F | 3.98µM | ? | ? | ? | ? | –
CCCn1nnc2ccccc2c1=O | – | – | – | ? | ? | –
Cc1ccc(/C=C/C(=O)c2c(C)cc(C)[nH]c2=O)cc1 | – | – | ? | 21µM | ? | –
O=C(Nc1cccc(S(=O)(=O)C(F)F)c1)c1ccc(Cl)c(S(=O)(=O)N2CCOCC2)c1 | – | – | – | 7.3µM | ? | –
NNC(=O)CSc1nc(-c2ccccc2)cn1-c1ccccc1 | – | ? | 5.6µM | ? | – | –
O=C(NCc1ccco1)c1ccccc1Br | – | – | – | – | – | –
O=C(OCC(=O)N1CCOCC1)c1ccccc1Cc1ccccc1 | 2µM | ? | ? | ? | – | –
O=C(COc1ccc(S(=O)(=O)NC2CCCCC2)cc1Cl)N1CCN(c2ccccc2)CC1 | – | – | – | – | – | –
COC(=O)Cn1c(=NC(=O)CN2C(=O)CCC2=O)sc2cc(S(N)(=O)=O)ccc21 | – | – | – | – | – | –
O=C(OCC(=O)c1cccc2ccccc12)c1ccc(CO)cc1 | ? | – | – | ? | – | –
Cc1cc(/C=N/NC(=O)C(=O)N2CCCC2)c(C)n1-c1cccc(Br)c1 | – | – | – | – | – | –
O=C(Cc1cccs1)N/N=C/c1ccccc1 | – | – | – | ? | – | –
C#CCn1c(=NC(=O)c2ccc(Cl)s2)sc2cccc(OC)c21 | – | – | 2.24µM | ? | – | –
C/C(=N\NC(=O)c1cc(Cl)ccc1O)c1ccc(Br)s1 | – | ? | 6.3µM | ? | 2.5µM | –
COc1cc2c(cc1NC(=O)COC(=O)[C@@H](NC(=O)c1ccccc1)C(C)C)oc1ccccc12 | – | – | 8.9µM | ? | ? | –
Cc1ccc(/C=C2\SC(=S)N(CCCC(=O)Nc3ccccc3C(=O)O)C2=O)cc1 | – | – | – | – | ? | –
CCOC(=O)c1sc(NC(=S)NC(=O)c2cccc(OC)c2)nc1C | – | – | 8.9µM | – | ? | –
CCc1c(C(=O)NNC(=S)NCC(C)C)csc1C | – | · | 1.78µM | · | 17.8µM | –
SMILES | BRCA1 expr act | p53 reactivator | RORgamma inh | ELG1 repair inh | Gal4-VP16 FLuc | Giardia killer
CCOC(=O)c1ccc(-n2[nH]c(-c3ccccc3)cc2=O)cc1 | – | – | ? | ? | 5.6µM | –
Cn1c(NCc2ccccc2Cl)nc2ccccc21 | 3.5µM | · | · | · | · | –
O=C1NC[C@@H](Cc2cccc3ccccc23)N(CC2CCCCC2)C1=O | – | – | – | – | – | –
CN(C)CCCn1c(=S)[nH]c2sc3c(c2c1=O)CCCC3 | – | – | 14µM | – | ? | –
C[N+](C)(C)CC[N+]1(C)Cc2c(Cl)c(Cl)c(Cl)c(Cl)c2C1 | · | · | – | · | – | ·
COc1cc(NC(=O)C2=C(N3CCOCC3)/C(=C\c3ccc(Cl)cc3Cl)CC2)cc(OC)c1OC | – | – | – | 20.6µM | – | –
Cc1cc(=O)n2[nH]c(N)c(N=Nc3ccccc3F)c2n1 | – | – | 10µM | – | – | –
O=C(Cc1ccccc1)N/N=C/c1ccc(-c2ccc([N+](=O)[O-])cc2)o1 | – | – | – | – | – | –
CC(=O)Nc1sc(C)c(C)c1C(=O)OCC(=O)Nc1ccccc1 | – | ? | · | ? | · | –
Cc1ccc(CNc2nc3ccccc3n2C)o1 | 4µM | ? | – | ? | – | –
CC1CCCCN1C(=O)c1ccc(OC2CCN(S(=O)(=O)N(C)C)CC2)cc1 (centres undefined) | – | – | ? | 9.2µM | – | –
C=CCNc1nc(N)c([N+](=O)[O-])c(Nc2ccccc2OC)n1 | – | – | – | – | – | –
NC(=S)Nc1ccccc1Br | – | – | ? | – | 35µM | –
Cc1ccc(CNC(=O)c2ccc(N3CCC4(CC3)CC(c3cccc(Br)c3)=NO4)c(NC(=O)c3ccco3)c2)cc1 | – | – | · | – | · | –
Cn1c(NCc2ccccc2O)nc2ccccc21 | ? | ? | – | ? | – | –
COc1cc(C(=O)NC(=S)Nc2nccs2)cc(OC)c1OC | – | – | 3.2µM | – | ? | –
CC1(C)CC(=O)C(c2ccccc2)(c2ccccc2)C(=O)C1 | – | · | · | · | · | –
CCOC(=O)c1c(-c2ccccc2)csc1NC(=O)c1nn(CC)cc1Br | – | – | – | 11.6µM | – | –
COc1ccc(NC(=O)C2CCN(S(=O)(=O)c3cccc4cccnc34)CC2)cc1OC | · | – | ? | ? | – | ·
COc1ccc(-c2nc(-c3ccccc3)c(-c3cc([N+](=O)[O-])ccc3C)[nH]2)cc1OC | – | – | – | 10µM | – | –
Cc1ccsc1/C=N/Nc1nc(=O)[nH]nc1C | – | – | 5.6µM | ? | 10µM | –
CCCC(=O)Nc1nc(CC(=O)OCC)cs1 | – | – | – | – | – | –
COc1ccc(CNC(=O)C(C#N)c2nc3ccccc3nc2N2CCCC2)cc1 (centres undefined) | – | – | – | 5.8µM | – | –
COc1cccc(N2CN(CCc3ccccc3)CNC2=S)c1 | – | – | 14.1µM | – | ? | –
COc1cc(C=NNC(=O)C(=O)Nc2cccc(Cl)c2)cc(OC)c1O | – | · | · | · | · | ·
COc1ccccc1NC(=O)C(=O)N1N=C(C(C)C)CC1(O)C(F)(F)F (centres undefined) | – | – | 10µM | – | ? | –
O=c1[nH]c2ccc(S(=O)(=O)N3CCCCC3)cc2s1 | – | · | – | – | – | –
O=C(c1ccc(Cn2c(=S)[nH]c3cc4c(cc3c2=O)OCO4)cc1)N1CCN(c2ccccc2)CC1 | – | – | 3.2µM | ? | 6.3µM | –
